Rows were chosen to be rich in hits. Some 21% of all compounds tested hit in one or more screens of this group.
Cycloheximide cs = counter-screen for Shiga toxin inhibitors: cycloheximide protein synthesis inhibition; cell reporter, cycloheximide protein synthesis inhibition counterscreen; 12% of 300,000 active; max response, %; in the data active means max response mostly above about 13%, no sharp cut-off; inactive means mostly below about 14%; further: read at 38.3 µM for the half of the compounds with a filed dose; 0% is about no effect
Pf growth 48h = inhibits P. falciparum growth in the first generation, 48 h; 5.9% of 310,000 active; Potency, µM (highest dose often 28.7 µM), without a hit: at the highest dose activity change, negative = inhibition, hits mostly inhibitors; P. falciparum luciferase growth in erythrocytes, 48 h; further: potency means the concentration at half of the fitted maximal effect; on the % scale 0 is the no-effect control and ±100 the full control effect
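A one-generation exposure of luciferase-tagged malaria parasites in RPMI 1640/Albumax erythrocyte culture, 37 C and 5% CO2. Inhibition is inferred from decreased luminescence after adding detection reagent.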
Shiga inhibitor = blocks Shiga toxin action in Vero cells. Vero cells, Shiga toxin protein synthesis inhibition reporter. 9.2% of 290,000 active. inhibition, % at 38.7 µM; in the data active means inhibition mostly above about 28%, no sharp cut-off; inactive means mostly below about 43%; further: 0% is about no effect
NS1 inh = inhibitors of influenza NS1 protein function; Potency, µM (top dose mostly 46.1 µM), for inactives: at the top dose activity, positive = more growth; 0.4% of 270,000 active; calls by dose curve; further: potency means the concentration at half of the fitted maximal effect; actives are rising curves; nearly all actives have a fitted effect of over 50% in size
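Growth recovery, yeast-based: influenza A NS1 expressed in S. cerevisiae causes slow growth, and suppressors are detected by OD600. The parent strain without NS1 is used as positive control.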
Pf growth 96h = inhibits malaria parasite growth, 96 h; P. falciparum luciferase reporter growth, 96 h; Potency, µM (series often up to 28.7 µM), inactives show at the top dose activity change, negative = inhibition, actives largely listed as inhibitors; 6.9% of 320,000 active; further: potency means the concentration at half of the fitted maximal effect; on the % scale 0 is the no-effect control and ±100 the full control effect
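Two parasite generations (96 h, 37 C, 5% CO2) of compound exposure in infected erythrocytes (0.05% parasitemia, 2% hematocrit). Luciferase-reporter P. falciparum; decreased luminescence indicates inhibited growth, aimed at apicoplast-acting delayed death.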
* = called active by the depositor; ? = inconclusive; . = no result shown; [ ] = another dose, or the depositor's remark. Unless noted, the call rests on the fitted dose curve; in most records, active means well fitted inhibition curve with a large enough effect; inconclusive means small, poorly fitted or top-dose-only effect, or another doubt; inactive means no such curve, though single readings can be large or run the other way.

SMILES	Cycloheximide cs	Pf growth 48h	Shiga inhibitor	NS1 inh	Pf growth 96h
Cc1ccc(O)c2ncccc12	.	-19%	.	.	?
COc1cc(/C=C2/SC(=O)NC2=O)ccc1OC(=O)c1ccco1	-3	1%	-5	4%	?
COc1ccc(C(=O)NCC(=O)N/N=C(\C)Cc2ccccc2)cc1	1	-12%	-5	-5%	28%
CCn1nc(C)c(/C=N\NC(=O)c2ccc3c(c2)OCO3)c1C	39*	17%	83*	-8%	.
Cc1cccc(C)c1NC(=O)CN1CCN(CCCC(c2ccc(F)cc2)c2ccc(F)cc2)CC1	.	12µM*	.	.	4.5µM*
Cc1ccc(NC(=O)CCN2C(=O)C3C4CCC(C4)C3C2=O)cc1Cl (centres undefined)	25*	42%	21	1%	74%
CCOc1ccc(NC(=O)CCNC(=O)Cn2cnc3ccccc3c2=O)cc1	-9	13%	18	10%	5%
CC1CCC(NS(=O)(=O)c2ccc(N3CCCC3=O)cc2)CC1 (centres undefined)	-3	-2%	-4	-1%	13%
CCOC(=O)CS(=O)(=O)c1ccc(O)cc1	-3	-6%[5.75 µM]	-7	.	?
COc1ccc(C2(C)NC(=O)N(CC(=O)Nc3ccc(-c4nc5ccc(C)cc5s4)cc3)C2=O)cc1 (centres undefined)	64*	475%	112*	12%	-17%
CNC(=O)C1(C(F)(F)F)C/C(=C/CCO)CCCO1 (centres undefined)	1	.	0	.	.
CCOC(=O)c1c(NC(=O)CSc2nnnn2-c2ccccc2OCC)sc2c1CC(C)(C)NC2(C)C	.	10µM*	.	.	8.3µM*
OC(c1cccc(Cl)c1)c1nccc2ccccc12 (centres undefined)	1	74%	.	-21%	?
Cc1c(NC(=O)Nc2cccs2)cccc1[N+](=O)[O-]	12*	0%	32	.	-26%
C/C(=N/Nc1ncc(Br)cn1)c1ccc([N+](=O)[O-])cc1	2	-2%	.	-5%	305%
CCCn1cccc(C(=O)Nc2ccc(OC)cc2)c1=O	22*	8%	53	-8%	25%
O=C(CCCC(=O)c1ccc(F)cc1)c1ccc(F)cc1	55*	.	107*	-6%	169%
O=C(CC1C(=O)NCCN1Cc1ccc(F)cc1)NCCCn1cccn1 (centres undefined)	-2	12%	-31	-3%	4%
O=C(N/N=C/c1cccnc1)c1ccc(O)cc1	19*	28%	40	5%	3%
Cc1cccc(C)c1-n1nnnc1SCC(=O)N1CCNC1=O	.	-2%	.	.	-11%
CC(C)N(C(=O)NC(=O)Nc1ccccn1)S(C)(=O)=O	6	4%	-7	4%	50%
Cc1ccc(C)c(C(=O)CN2C(=O)NC3(CCC(C)CC3)C2=O)c1 (centres undefined)	-3	-2%	-8	12%	96%
COCCn1c(-c2ccccc2Cl)nc2c(c(=O)c3ccccc3n2C)c1=O	-3	-19%	-14	0%	?
C[C@H]1CN=C(N(C)C)N1CCc1ccc(F)cc1	.	27%	.	.	72%
O=C(Cc1nnc(NC(=O)c2ccccc2)s1)N/N=C/c1cccc(O)c1	14*	28%	12	10%	?
SMILES	Cycloheximide cs	Pf growth 48h	Shiga inhibitor	NS1 inh	Pf growth 96h
CCN(Cc1ccncc1)Cc1nc(CC2CC2)no1	-1	-5%	4	3%	44%
CCN1CCN(c2cc(C)c3cc(NC(=O)CCC(=O)Nc4ccc(OC)c(OC)c4)ccc3n2)CC1	2	?	-3	2%	-29%
Cc1ccc(C(=O)Nc2cccc(NC(=O)c3cccs3)c2)c(C)c1	4	?	21	-51%	12µM*
N#CCCN(C(=O)COC(=O)CCc1c[nH]c2ccccc12)c1ccccc1	.	13%	.	.	4%
O=C(CCc1ccc(S(=O)(=O)N2CCOCC2)cc1)N/N=C/c1cccc(O)c1	8	?	17	-9%	15µM*
c1ccc2c3c(ccc2c1)OCC1CONC31 (centres undefined)	15	354%	6	.	93%
N#CCc1cnc2ccccc2n1	18*	-4%	69*	5%	0%
Cc1cc(/C=C(\C#N)C(=O)Nc2ccccc2)c(C)n1-c1ccc2c(c1)OCO2	41*	12µM*	44*	17%	?
Cc1cc(SCC(=O)Nc2ccc(O)cc2)n2nc(C)c(-c3ccccc3)c2n1	2	-4%	21	-6%	2%
COc1ccc(C(c2sc3nc(C)nn3c2O)N2CCN(CCO)CC2)cc1OC (centres undefined)	-3	13%	-8	-3%	-1%
O=C(CC12CC3CC(CC(C3)C1)C2)N1CCN(S(=O)(=O)c2cccs2)CC1	4	?	-7	8%	13µM*
CN(C)S(=O)(=O)c1cccc(NC(=S)N/N=C/c2cc(Br)ccc2O)c1	14	2.1µM*	28	-1%	?
O=C(C1=C(O)C(=O)N(CCc2ccccc2)C1c1cccnc1)c1ccco1 (centres undefined)	-2	6.6µM*	3	-14%	-5%
CN(CC(=O)N1CCN(Cc2ccccc2)CC1)S(=O)(=O)c1ccc(Br)cc1	8	?	-15	-24%	31%
Cc1onc(-c2c(F)cccc2Cl)c1C(=O)NC1CC1	-3	13%	-10	7%	21%
Cc1cc(NC(=O)CSc2nc(-c3cccs3)cc(C(F)(F)F)n2)no1	-2	?	-7	12%	1.9µM*
O=C(Cc1ccc(Cl)cc1)N1CCC2(CC1)NCCc1[nH]cnc12	-2	22%	19	1%	-3%
COc1cccc(-c2cc(C(=O)Nc3c(C)nn(Cc4ccccc4C)c3C)no2)c1	2	5.2µM*	-15	-55%	25%
CC(C)(C)C(=O)CSc1ncnc2sc3c(c12)CCC3	44*	3%	67*	2%	-59%
Cc1ccc(NC(=O)c2ccccc2Cl)c(Cl)c1	42*	.	69*	-59%	82%
CCOc1ccccc1NC(=O)COc1ccc2ccc(=O)oc2c1	-3	6%	-9	-5%	?
